Data on seven compounds can be found in PubChem BioAssay (NCATS).

Assay [1] deals with Cytochrome P450 1A2 (Homo sapiens) (UniProt P05177). Briefly: p450-cyp1a2 (AID 410; calls by dose curve; also: potency is read from the fitted curve at half-maximal effect;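 as to activity change, negative = inhibition: -100% = full effect of reference inhibitor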). In outline:
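Inhibition was calculated relative to 57 uM furafylline (full inhibition). The reaction used human CYP1A2 at 20nM with Luciferin-ME at its Km, 100uM, driven by an NADPH-regenerating system for 60 min at room temperature.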

Assay [2] concerns the target Glucocorticoid receptor (Homo sapiens) (UniProt P04150). Briefly: GR-GFP Redistribution (AID 450;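 active = compounds whose dose series gives a full or clear partial fitted curve of increased nuclear translocation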; also: potency is read from the fitted curve at half-maximal effect). The following applies: U2OS GR-GFP nuclear translocation, laser cytometry, 2 h.
The target is the same in assay [3]. Briefly: GR-EFC Redistribution (AID 451; calls by dose curve; also: potency is read from the fitted curve at half-maximal effect). The following applies: CHO-K1 GR-EFC translocation, beta-gal luminescence, 2 h. In outline:
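CHO-K1 cells stably expressing nuclear-localized β-gal enzyme acceptor and GR fused C-terminally to the enzyme donor fragment; ligand-driven nuclear translocation restores β-gal by complementation. Compounds titrated up to 46 uM final, 2 h at 37 °C; luminescence read.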

Assay [4] has as its target Mitogen-activated protein kinase 10 (Mus musculus) (UniProt Q61831). As to the kind of experiment: JNK3 AlphaScreen Assay (AID 530).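 Also: kinase came from lysate of stimulated human HepG2 cells; signal reports phosphorylation of biotinylated GST-cJun 1-79 at Ser73 with 10 µM ATP; series mostly up to about 57 µM; % is scaled to controls: 0 for no effect and ±100 for the full control effect.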 Put shortly:
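JNK3 came from HepG2 lysates pre-activated with IL-1beta and TNF-alpha and phosphorylated biotinylated GST-cJun (1-79) at 10 uM ATP, pH 7.6, room temperature. Compounds were titrated. AlphaScreen signal used anti-phospho-cJun (Ser73) antibody.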
On the technique in general: Bead proximity is the source of the signal in Alpha formats.

In assay [5] the target is Lysosomal acid glucosylceramidase (Homo sapiens) (UniProt P04062). Briefly: Glucocerebrosidase-p2 (AID 348; in the data active = potency below about 10 µM; also: potency is read from the fitted curve at half-maximal effect). To be noted: purified GBA, blue fluorogenic substrate, 40 min. Put shortly:
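Compounds titrated from 0.6 nM upwards against 0.2 nM enzyme in pH 5.9 citric acid/KH2PO4, taurocholate, tween-20; blue fluorogenic substrate 80 uM, 40 min room temperature, stopped and read Ex 365/Em 440 for AC50.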

Assay [6] in a line: AP1 Signaling Pathway (AID 357). Also: % is scaled to controls: 0 for no effect and ±100 for the full control effect. Put shortly: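 ME-180 cells with beta-lactamase reporter under AP-1 response element, stimulated with EC50 EGF; compounds tested in titration series, 5 h at 37 °C. CCF4 substrate added 2.5 h at room temperature; 460/530 nm emission ratio gave %activity and AC50.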
In assay [7] the target is 3',5'-cyclic-AMP phosphodiesterase 4B (Homo sapiens) (UniProt Q07343). Briefly: qHTS Assay for Inhibitors of PDE-IV (AID 607; active = well fitted activation curve with a large enough effect in the main read-out, with a control signal flat, not every such curve was filed as active; also: % of control where 0% means no effect). Put shortly: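 Live HEK293 cells with a modified cyclic nucleotide-gated (CNG) channel report intracellular cAMP via membrane-potential dye fluorescence (ex 535/em 590 nm). Endogenous PDE-IV was targeted. Compounds were tested at up to 22.9 uM final; RO 20-1724 100 uM served as control.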
3',5'-cyclic-AMP phosphodiesterase 4B (Homo sapiens), sequence (Q07343 whole entry, looked up): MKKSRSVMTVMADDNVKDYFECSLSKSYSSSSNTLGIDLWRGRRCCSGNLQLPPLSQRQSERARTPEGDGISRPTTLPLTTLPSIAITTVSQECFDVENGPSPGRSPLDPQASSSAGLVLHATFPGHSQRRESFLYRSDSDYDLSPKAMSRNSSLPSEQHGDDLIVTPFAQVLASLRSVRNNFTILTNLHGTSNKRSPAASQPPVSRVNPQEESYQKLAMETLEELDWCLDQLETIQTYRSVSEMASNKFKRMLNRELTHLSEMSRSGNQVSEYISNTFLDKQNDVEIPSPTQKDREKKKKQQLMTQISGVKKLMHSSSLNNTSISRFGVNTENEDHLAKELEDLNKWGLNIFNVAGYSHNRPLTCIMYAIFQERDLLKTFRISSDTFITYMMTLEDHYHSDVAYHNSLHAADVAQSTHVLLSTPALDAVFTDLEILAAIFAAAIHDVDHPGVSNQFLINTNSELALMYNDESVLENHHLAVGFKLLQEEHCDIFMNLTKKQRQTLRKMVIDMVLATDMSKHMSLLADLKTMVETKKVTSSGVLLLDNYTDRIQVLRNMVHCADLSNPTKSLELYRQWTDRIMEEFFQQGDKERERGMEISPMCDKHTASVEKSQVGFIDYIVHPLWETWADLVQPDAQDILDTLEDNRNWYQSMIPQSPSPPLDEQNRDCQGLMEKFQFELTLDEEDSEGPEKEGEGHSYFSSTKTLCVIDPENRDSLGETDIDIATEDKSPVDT

The nature of assay [8]: NFAT Signaling Pathway (AID 444).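 Also: carbachol stimulus at about its EC50 of 1 µM final; % is scaled to controls: 0 for no effect and ±100 for the full control effect.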 Put shortly:
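Jurkat cells carrying an NFAT-driven β-lactamase reporter and co-transfected muscarinic M1 receptor were treated with compound plus carbachol (1 uM final, an EC50 level) for 5 h at 37 °C. CCF4 loading followed for 1 h at RT; 460/530 nm ratio gave %activity.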

Assay [9] in a line: Stat Signaling Pathway (AID 446).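 Also: ME-180 cervical cancer cells given 40 pM IL-6 alongside compound; SIE-controlled beta-lactamase reporter measured as 460/530 nm FRET emission ratio; % is scaled to controls: 0 for no effect and ±100 for the full control effect.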 Put shortly:
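IL-6/STAT signaling read in ME-180 cells via an SIE beta-lactamase reporter. Stimulus was 40 pM IL-6 (its AC50) for 5 hrs, so both activation and inhibition register.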

Assay [10] has as its target Guanine nucleotide-binding protein G(i) subunit alpha-1 (Homo sapiens) (UniProt P63096). Briefly: qHTS Assay for Inhibitors of RGS12 GoLoco Motif Activity (Green Fluorophore) (AID 879; active = well fitted curve in the direction sought with a large enough effect;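 also: 0% = labeled peptide with Gαi1 and full inhibition = labeled peptide alone without protein; negative values mean loss of peptide binding seen as reduced polarization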). Put shortly:
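Fluorescence polarization assay: 50 nM Gαi1 with 10 nM FITC-labeled RGS12 GoLoco peptide in 10 mM Tris pH 7.5, 150 mM NaCl, 0.1 mM GDP, 0.05% NP40, 10 min at room temperature with compound.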
In general terms: qHTS replaces the single test concentration by a dilution series.

Values without a mark were called inactive. Results filed as inconclusive are left out. The source made the active and inactive calls. Unless noted, calls follow the shape of the dose curve; as a rule, active = well fitted curve in either direction with a large enough effect (not every such curve was filed as active); inconclusive = small, poorly fitted or top-dose-only effect, or another doubt; inactive = flat fitted curve, though single readings scatter.

Cytochrome P450 1A2 (Homo sapiens), sequence (P05177 whole entry, looked up): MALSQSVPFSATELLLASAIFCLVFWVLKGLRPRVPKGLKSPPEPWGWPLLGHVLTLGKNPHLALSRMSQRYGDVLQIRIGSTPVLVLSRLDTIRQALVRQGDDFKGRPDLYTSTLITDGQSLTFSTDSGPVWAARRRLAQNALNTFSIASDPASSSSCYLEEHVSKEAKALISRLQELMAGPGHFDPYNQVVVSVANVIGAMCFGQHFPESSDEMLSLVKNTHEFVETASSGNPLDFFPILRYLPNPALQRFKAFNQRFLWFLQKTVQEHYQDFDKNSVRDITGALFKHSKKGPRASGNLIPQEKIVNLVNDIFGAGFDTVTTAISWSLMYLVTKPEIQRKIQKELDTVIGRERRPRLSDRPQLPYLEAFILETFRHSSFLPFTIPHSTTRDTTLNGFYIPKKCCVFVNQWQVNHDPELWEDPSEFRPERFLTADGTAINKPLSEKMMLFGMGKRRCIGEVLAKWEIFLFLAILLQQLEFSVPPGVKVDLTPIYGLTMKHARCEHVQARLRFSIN
Glucocorticoid receptor (Homo sapiens), sequence (P04150 whole entry, looked up): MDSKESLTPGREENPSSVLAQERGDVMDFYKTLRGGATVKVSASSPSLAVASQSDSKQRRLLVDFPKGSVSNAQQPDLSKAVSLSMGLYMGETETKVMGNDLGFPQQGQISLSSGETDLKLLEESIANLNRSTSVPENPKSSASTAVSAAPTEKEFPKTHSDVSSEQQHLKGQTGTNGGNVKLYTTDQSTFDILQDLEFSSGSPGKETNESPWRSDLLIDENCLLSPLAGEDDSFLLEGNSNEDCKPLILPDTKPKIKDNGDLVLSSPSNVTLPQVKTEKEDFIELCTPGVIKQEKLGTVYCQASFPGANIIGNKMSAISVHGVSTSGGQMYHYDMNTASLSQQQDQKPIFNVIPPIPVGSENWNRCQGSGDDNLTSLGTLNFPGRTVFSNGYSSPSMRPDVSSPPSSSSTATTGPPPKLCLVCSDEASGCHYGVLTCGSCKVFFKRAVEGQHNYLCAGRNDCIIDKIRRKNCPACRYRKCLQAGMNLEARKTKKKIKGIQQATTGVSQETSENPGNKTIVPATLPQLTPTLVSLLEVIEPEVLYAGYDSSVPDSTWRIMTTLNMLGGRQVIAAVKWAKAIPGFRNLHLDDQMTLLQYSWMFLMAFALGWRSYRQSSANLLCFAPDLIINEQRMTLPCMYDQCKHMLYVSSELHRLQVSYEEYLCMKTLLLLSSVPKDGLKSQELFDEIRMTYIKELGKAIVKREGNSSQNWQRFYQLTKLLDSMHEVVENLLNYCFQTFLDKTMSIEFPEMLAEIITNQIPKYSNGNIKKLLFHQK
Lysosomal acid glucosylceramidase (Homo sapiens), sequence (P04062 whole entry, looked up): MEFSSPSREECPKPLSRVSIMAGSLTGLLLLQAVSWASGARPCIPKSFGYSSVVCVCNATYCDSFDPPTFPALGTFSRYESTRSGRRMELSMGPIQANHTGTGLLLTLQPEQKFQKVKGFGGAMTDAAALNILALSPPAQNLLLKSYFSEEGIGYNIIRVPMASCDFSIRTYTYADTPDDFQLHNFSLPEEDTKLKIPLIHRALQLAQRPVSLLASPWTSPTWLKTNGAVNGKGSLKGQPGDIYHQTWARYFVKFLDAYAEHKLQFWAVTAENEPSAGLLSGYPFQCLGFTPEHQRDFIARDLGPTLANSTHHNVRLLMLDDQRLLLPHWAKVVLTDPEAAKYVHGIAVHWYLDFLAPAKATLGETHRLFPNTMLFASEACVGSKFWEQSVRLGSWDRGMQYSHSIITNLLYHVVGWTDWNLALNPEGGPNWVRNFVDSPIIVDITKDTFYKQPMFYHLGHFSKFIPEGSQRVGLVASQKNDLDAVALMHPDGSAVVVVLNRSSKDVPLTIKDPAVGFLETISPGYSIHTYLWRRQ
Guanine nucleotide-binding protein G(i) subunit alpha-1 (Homo sapiens), sequence (P63096 whole entry, looked up): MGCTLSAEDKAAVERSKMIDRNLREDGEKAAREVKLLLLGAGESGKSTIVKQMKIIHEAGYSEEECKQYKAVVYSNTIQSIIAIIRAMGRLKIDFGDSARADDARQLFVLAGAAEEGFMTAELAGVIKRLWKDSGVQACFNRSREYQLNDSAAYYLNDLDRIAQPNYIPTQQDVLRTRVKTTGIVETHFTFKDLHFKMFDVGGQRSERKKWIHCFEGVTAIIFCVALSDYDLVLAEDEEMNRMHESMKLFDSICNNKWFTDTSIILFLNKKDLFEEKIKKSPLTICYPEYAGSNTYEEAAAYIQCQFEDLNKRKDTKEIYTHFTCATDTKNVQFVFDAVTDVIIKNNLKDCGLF

Consider `CC(C)c1ccc(Cn2ccc3c4c(N)nc(NC5CC5)nc4ccc32)cc1`, for which the Potency was 1.58 µM (active) in assay [1], > 46 µM in [2] and > 46 µM in [3]. In assay [4], the outcome was inactive.

Turning to `CN(C)CCCN=c1c2ccccc2n(C)c2[nH]c(=O)n(C)c(=O)c12`, the Potency in assay [5] was > 11.4 µM; in [1] it was 5.01 µM (active); in assay [2], > 46 µM; in [3], > 9.22 µM. The result in [6] and in assay [7] was inactive. Further, in assay [4], the activity change, negative = inhibition is 0.481% [at 11.4 µM].

For `O=c1c2ccccc2nc2n1CCc1c-2[nH]c2ccccc12`, the Potency in assay [1] is 0.316 µM (active); in assay [2], > 46 µM; in assay [3] it was > 46 µM. The result in assay [8], in assay [9], in [4], in assay [7] and in [10] was inactive.

For `Nc1ccc(S(=O)(=O)Nc2ncccn2)cc1`, the compound was classed as inactive in assay [6], in assay [8], in assay [9], in assay [4] and in [7]. Moreover, the Potency entry in assay [1] was “inactive”.

As to `O=C(O)[C@H](Cc1c[nH]c2ccccc12)N1C(=O)c2ccccc2C1=O`, the results for the Potency in assay [5], in assay [2] and in assay [3] were > 11.4 µM, > 46 µM and > 9.22 µM, respectively. Moreover, the compound was called inactive in assay [6], in assay [8], in [9] and in assay [7]. Further, the activity change, negative = inhibition in assay [1] was -8.3% [at 2.29 µM]; in assay [4] it was -0.545% [at 11.4 µM].

Regarding `COC(=O)C[C@](O)(CCCC(C)(C)O)C(=O)O[C@@H]1C(OC)=C[C@]23CCCN2CCc2cc4c(cc2[C@H]13)OCO4`, the Potency entry in assay [1] is “inactive”. Moreover, the Potency in [2] and in assay [3] was > 46 µM in each case. The result in assay [4] and in [7] was inactive.

Turning to `C[C@H]1C[C@@H]2[C@@H]([C@@H](O)C[C@@]3(C)[C@H]2CC[C@]3(O)C(=O)CO)[C@@]2(C)C=CC(=O)C=C12`, the call in assay [6], in assay [8], in assay [9], in assay [4] and in assay [7] was inactive.
